Source: publication PMC12040169 (PLOS Biology, 2025)

The compounds below were run on T1, CTL2-GFP (C. trachomatis L2/434/Bu, GFP-expressing). Conditions: bulk GFP, single well; 28.5 h, 10 µM; inhibitor.
T1 construct: L2/434/Bu, GFP-expressing
Design: species or system HeLa; Intracellular C. trachomatis growth in HeLa cells, bulk GFP fluorescence relative to DMSO
Description: MICs were calculated as described above.

| Compound | % of control remaining |
| --- | --- |
| O=C(c1cccc(S(=O)(=O)F)c1)N1CCCCC1 [CBK074224] | 100.074% |
| S=P(Oc1ccccc1)(Oc1ccccc1)Oc1ccccc1 [CBK260987] | 100% |
| CCOC(=O)CC(C)(O)P(=O)(OC)OC (stereo not drawn) [CBK261287] | 100% |
